# Only some compounds are listed: those with a hit (about 9% of all), similar ones and a draw of the others.
# IMPase Li cell: membrane-permeable IMPase blocker, potentiated with lithium; CHO-M1 cells, IP1 TR-FRET (IP-One), carbachol + lithium; Potency, µM (series often up to 59.4 µM), for the others: top-dose activity, negative = IMPase inhibition, actives largely listed as inhibitors; 0.35% of 210,000 active; AID 1457; active = well fitted curve in the direction sought with a large enough effect; inconclusive = small, poorly fitted or top-dose-only effect, or another doubt; inactive = no such curve, though single readings can be large; an effect the other way counts as inactive or inconclusive;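 also: IP1 builds up when IMPase is blocked and the TR-FRET signal falls; plate controls were basal vehicle for no effect and high inhibitor control for full effect; nearly all actives have a fitted effect of over 50% in size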
#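 Lithium-sensitised IP1 accumulation assay; M1-expressing CHO cells treated 30 min at 37C with compound. Competitive antibody detection by time-resolved FRET followed a 10 min room-temperature lysis step.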
# KinaseGlo FLuc: blocks Kinase-Glo luciferase, a counter-screen artifact; Q27757; Kinase-Glo luciferase, ATP luminescence, 8 min; Potency, µM (top dose mostly 38.3 µM), for inactives: top-dose activity change, negative = inhibition, most hits filed as inhibitors; 0.28% of 200,000 active; AID 1379; active = well fitted curve in the direction sought with a large enough effect; inconclusive = small, poorly fitted or top-dose-only effect, or another doubt; inactive = no such curve, though single readings can be large; an effect the other way counts as inactive or inconclusive; also: nearly all actives have a fitted effect of over 60% in size
#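 Compound is pinned into ATP-containing buffer (10 uM ATP, imidazole pH 7.2, 7 mM MgCl2). Kinase-Glo luciferase reagent is then added. Light output is recorded following an 8-min room-temperature incubation.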
# HPGD block: inhibitors of human 15-hydroxyprostaglandin dehydrogenase (HPGD); purified HPGD, NADH fluorescence kinetic, PGE2 substrate; Potency, µM, without a hit: at the highest dose activity change, negative = inhibition, hits mostly inhibitors; 4.3% of 150,000 active; P15428; AID 894
# Target sequence (P15428 whole entry, looked up): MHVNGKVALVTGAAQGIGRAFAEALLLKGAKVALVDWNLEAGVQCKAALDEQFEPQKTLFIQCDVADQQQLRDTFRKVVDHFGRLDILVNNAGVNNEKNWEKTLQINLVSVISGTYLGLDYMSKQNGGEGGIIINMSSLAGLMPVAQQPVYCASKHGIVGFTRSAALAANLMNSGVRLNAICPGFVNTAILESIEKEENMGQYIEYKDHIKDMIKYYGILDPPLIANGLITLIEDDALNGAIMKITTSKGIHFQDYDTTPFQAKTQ
#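 20 nM HPGD preincubated 15 min at room temperature with compound in 50 mM Tris-HCl pH 8, 0.01% Tween 20. Started with 1 mM NAD+ and 30 uM prostaglandin E2; NADH fluorescence (360/450 nm) read 5 times over 30-s intervals, last minus first.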
# Lamin A splicing: modulators of lamin A splicing; HeLa LMNA splicing GFP/RFP minigene ratio, 48 h; Potency, µM (highest dose often 46.1 µM), inactives show at the top dose ratio change, negative = inhibition, actives largely listed as inhibitors; 0.01% of 200,000 active; AID 1487; active = well fitted inhibition curve with a large enough effect in the signal ratio, with a control signal flat, not every such curve was filed as active; inconclusive = small, poorly fitted or top-dose-only effect, or effect the other way, or a change in a side signal; the % refers to the signal ratio
#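 Read-out is the ratio of GFP to DsRed2 object intensity, acquired by 488 nm laser-scanning cytometry on HeLa lamin A-EGFP minigene reporter cells. Compound incubation 48 hrs at 37 °C in Opti-MEM with 2% FBS; DMSO 0.5% final.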
# ALDH1A1 inh: inhibitors of human aldehyde dehydrogenase 1A1 | P00352 | Purified ALDH1A1, NADH fluorescence, propionaldehyde substrate | Potency, µM (doses to about 75.3 µM), inactives show at the highest dose activity, negative = inhibition, actives largely listed as inhibitors | 7.3% of 220,000 active;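 also: plate controls were no enzyme wells and a reference inhibitor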
# Target sequence (P00352 whole entry, looked up): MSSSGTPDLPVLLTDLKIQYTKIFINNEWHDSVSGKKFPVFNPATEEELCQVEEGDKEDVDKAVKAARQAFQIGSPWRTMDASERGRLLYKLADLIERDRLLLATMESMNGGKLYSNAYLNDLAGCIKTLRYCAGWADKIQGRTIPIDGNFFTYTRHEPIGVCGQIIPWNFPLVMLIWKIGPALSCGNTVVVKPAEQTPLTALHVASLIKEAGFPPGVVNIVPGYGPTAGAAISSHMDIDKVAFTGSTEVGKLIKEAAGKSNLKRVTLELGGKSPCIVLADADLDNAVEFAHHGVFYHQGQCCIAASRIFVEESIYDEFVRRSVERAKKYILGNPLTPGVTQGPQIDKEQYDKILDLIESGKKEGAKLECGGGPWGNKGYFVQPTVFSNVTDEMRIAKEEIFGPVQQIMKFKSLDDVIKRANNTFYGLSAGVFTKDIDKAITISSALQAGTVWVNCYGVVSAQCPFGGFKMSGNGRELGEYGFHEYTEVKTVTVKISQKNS
# Active calls of the source: *; i = inactive; ? = inconclusive; nt = no result shown; [ ] = dose if it differs, or a comment. Unless noted, calls follow the shape of the dose curve; as a rule, active = well fitted inhibition curve with a large enough effect (not every such curve was filed as active); inconclusive = small, poorly fitted or top-dose-only effect, or another doubt; inactive = no such curve, though single readings can be large or run the other way. Unless noted, % is scaled to controls: 0 for no effect and ±100 for the full control effect; potency is read from the fitted curve at half-maximal effect.
SMILES,IMPase Li cell,KinaseGlo FLuc,HPGD block,Lamin A splicing,ALDH1A1 inh
c1ccc(CNc2ncnc3c2cnn3Cc2ccccc2)cc1,19%,3%,?,?,?
O=C(O)c1nc2cc(Cl)c(Cl)cc2[nH]c1=O,2%,-3%,-9%,?,-4%
Cn1c(-c2ccc(Cl)cc2)cnc1N,25%[38.3 µM],0%,-5%,-2%,10%
Cc1c(C(=O)Nc2ccccc2Br)oc2ccc(S(=O)(=O)N3CCCCCC3)cc12,nt,nt,nt,-9%[46 µM],nt
O=C(Cn1nc2c(cc1=O)CCCC2)Nc1ccccc1C(F)(F)F,nt,nt,nt,-2%[46 µM],nt
COc1ccc(CCn2c(Br)nc3c2c(=O)[nH]c(=O)n3C)cc1,0%[38.3 µM],0%,13µM*,8%,6%
O=C(NCc1ccccc1)c1ccc(CS(=O)(=O)Cc2ccccc2F)o1,-7%,-2%,nt,nt,13µM*
CCOC(=O)c1c(CSc2ccc(C)cc2)oc2ccc(O)cc12,12%,-2%,-9%,?,1%
CS(=O)(=O)c1ccc(C(=O)OCc2nnc(-c3ccccc3)o2)cc1[N+](=O)[O-],32%,-2%,nt,-18%[46 µM],0%
CC(C)(C)c1ccc(S(=O)(=O)N(CCCN2CCOCC2)Cc2cccs2)cc1,-3%,0%,25µM*,?,19%
Cc1ccc(C)c(NC(=S)NNC(=O)c2cc3c(s2)CCC(C)C3)c1 (centres undefined),nt,nt,nt,-10%,22µM*
CC1=NN(CCC#N)C(=O)/C1=C/c1ccc(N(C)C)cc1,15%,-14%,nt,-2%[46 µM],7.9µM*
COc1ccc(CCN2C(=O)C(O)=C(C(=O)c3ccco3)C2c2cccs2)cc1OC (centres undefined),6.3µM*,-7%,-18%,1%,7.9µM*
O=C(NC1CC1)c1ccc(F)cc1Cl,26%[38.3 µM],-4%,20µM*,-14%,-6%
CCOC(=O)c1ccc(N2C(=O)C3C(C2=O)C(C(=O)c2ccc(Cl)cc2)N2CCCC32)cc1 (centres undefined),35%[38.3 µM],0%,2.2µM*,-12%,13µM*
COc1cc2c(cc1NC(=O)COC(=O)Cn1cnc3ccccc31)oc1ccccc12,20%,1%,?,?,11µM*
C/C(Cl)=C/Cn1c(SCCN2CCOCC2)nc2c1c(=O)[nH]c(=O)n2C,-1%[38.3 µM],0%,?,1%,-8%
O=C(O)c1ccc(CNC(=O)c2ccc(Br)o2)cc1,2%[38.3 µM],-2%,-8%,6%,0%
Cc1cccc(-c2nsc(SCC(=O)NCC3CCCO3)n2)c1 (centres undefined),1%,3%,nt,nt,20µM*
CCOc1cc(/C=N/NC(N)=O)cc(Br)c1OCC(=O)Nc1cccc2ccccc12,6%[38.3 µM],1%,-16%,18%,6%
Cc1ccc(S(=O)(=O)NCCN=C(CN2CCOCC2)NS(=O)(=O)c2ccc(C)cc2)cc1,-5%,1%,2%,-6%,1.6µM*
CCOC(=O)C1=C(N)Oc2ccc(Br)cc2[C@@H]1[C@@H](C#N)C(=O)OCC,20%,3%,-22%,nt,?
COc1ccc(/C=C/c2ccncc2)cc1OC,5%,-10%,?,-17%,?
O=C1CN(C(=O)COC(=O)c2ccc(N3CCCCCC3)c([N+](=O)[O-])c2)c2ccccc2N1,nt,nt,nt,-10%,7.9µM*
CCCCSc1nnc([C@H](C)NC(=O)OC(C)(C)C)o1,5%[38.3 µM],1%,-30%,4%,22µM*
SMILES,IMPase Li cell,KinaseGlo FLuc,HPGD block,Lamin A splicing,ALDH1A1 inh
O=C(O[C@@H]1Cc2c(O)cc(O)cc2O[C@@H]1c1cc(O)c(O)c(O)c1)c1cc(O)c(O)c(O)c1,nt,nt,nt,12%[46 µM],nt
COc1ccccc1NC(=S)NCCN1CCOCC1,-7%,-1%,-6%,-3%,2%
CCn1cc(C(=O)OCC(=O)c2cc(C)n(-c3ccccc3)c2C)c(=O)c2ccc(C)nc21,5%,-2%,-12%,-2%,-1%
Cc1cc2nc(SCCOC(=O)Nc3ccc(Cl)cc3)nc(C)c2cc1C,17%[38.3 µM],13%,14µM*,6%,3%
CC(=O)O[C@]1(C(C)=O)CC[C@H]2[C@@H]3C=C(Cl)C4=CC(=O)CC[C@]4(C)[C@H]3CC[C@@]21C,-5%,2%,-7%,?,?
Cc1ccc(NCC(=O)N/N=C/c2cc(O)ccc2[N+](=O)[O-])cc1,3%,3%,nt,-6%[46 µM],?
CC1(C)C=Cc2cc3ccc(=O)oc3cc2O1,3%,-2%,i,nt,?
O=C(NCc1cccnc1)c1cc(S(=O)(=O)N2CCCCC2)ccc1Cl,25%[38.3 µM],-1%,-7%,-9%,20µM*
CCOCc1cnc(C)nc1NCC(=O)c1c(C)n(C)c2ccc(OC)cc12,0%[38.3 µM],-2%,-7%,13%,32µM*
CCOc1ccc(Nc2oc(-c3ccc(COc4ccccc4C)o3)nc2C#N)cc1,nt,nt,nt,5%[46 µM],nt
COC(=O)c1ccc(N2C(=O)CC(N3CCN(C(=O)c4ccco4)CC3)C2=O)cc1 (centres undefined),-2%[38.3 µM],-3%,-1%,-9%,13µM*
CCOC(=O)C1(CCCc2ccccc2)CCN(C(=O)CCOC)CC1,2%,nt,nt,nt,0.45µM*
Fc1ccc(CN(C2=NCCN2)c2c(Cl)cccc2Cl)cc1,16%,-5%,-9%,-27%,-7%
Cn1c(=O)[nH]c(=O)c2c1nc(N1CCCC1)n2CCCSc1nnnn1-c1ccccc1,10%,2%,-12%,?,11µM*
COCCCn1nnnc1SCC(=O)Nc1ccc2c(c1)OCCO2,1%,3%,nt,?,13µM*
COc1ccc(Cl)cc1NC(=O)/C=C\C(=O)O,6%[38.3 µM],-2%,-3%,3%,0%
CCn1c(SCC(=O)N2CCCCC2C)nc2ccsc2c1=O (centres undefined),-12%[38.3 µM],-1%,?,?,7.9µM*
O=C(NCCN1CCc2ccccc2C1)C1CCN(S(=O)(=O)N2CCC3(CC2)OCCO3)CC1,-6%[38.3 µM],-5%,-9%,1%,?
O=C(O)c1ccc(S(=O)(=O)c2ccc(Sc3ccc(C(=O)O)c(C(=O)O)c3)cc2)cc1,-6%,3%,nt,1%[46 µM],-2%
C=CCn1cnc2c(nnn2-c2ccc(C)c(Cl)c2)c1=O,-1%,1%,nt,-2%[46 µM],?
Cc1ccc(C(=O)C2=C(O)C(=O)N(c3ncccn3)C2c2ccc(Cl)cc2)o1 (centres undefined),13µM*,2%,-28%,-17%,?
Cc1ccc(S(=O)(=O)NCC2CCC(C(=O)NCc3cccs3)CC2)cc1 (centres undefined),-3%,0%,nt,nt,0.79µM*
N#Cc1cc([N+](=O)[O-])ccc1NCCN1CCOCC1,-3%,-1%,nt,-6%[46 µM],-2%
O=C(c1ccc(SCc2cccc(Br)c2)c([N+](=O)[O-])c1)N1CCN(c2ccccn2)CC1,-3%,2%,nt,nt,-1%
Cc1cccn2c(CN(C)CC3CCCCO3)c(C(=O)N3CCCCC3)nc12 (centres undefined),nt,nt,nt,nt,0.2µM*
C/C(=N/NC(=O)c1cnccn1)c1cccs1,-2%,?,-7%,-12%,-5%
Cc1cc(C)nc(SC2c3cccc4cccc(c34)C2NS(=O)(=O)c2ccccc2)n1 (centres undefined),14%,1%,-12%,?,?
CC(C)c1cc(C(=O)NNC(=S)NCc2ccco2)c(O)c(C(C)C)c1,11%,2%,?,?,22µM*

# Assay outcomes from PubChem.
